# According to PubChem BioAssay AID1259421 (Broad Institute, 2018):
# Where “and” joins values, the source holds several entries; their conditions need not be identical. Equal entries are not always repeated. Out of some 6,400 compounds screened, about 610 (9.5%) were called active. No stated cut-off is given here; in the data, active means activity change below about -70%; inconclusive means no clear call, values can overlap the other calls; inactive means above that. Only a selection was taken, and actives are over-represented in it overall. More than one record can exist for a structure, and the calls need not agree.
# Test: Toxoplasma gondii ME49Luc growth in HeLa cells, luciferase, no IFN-y, primary screen (AID 1259421)
# Conditions: T. gondii ME49Luc in HeLa, 72 h, stronger effect = lower value, concentration not given here
row,SMILES,"activity change, negative = inhibition"
1,CC(=O)O[C@]1(C(C)=O)CC[C@H]2[C@@H]3CCC4=CC(=O)CCC4=C3[C@@H](c3ccc(N(C)C)cc3)C[C@@]21C,-58.3% (inactive)
2,CC(C)(C)n1nc(-c2cccc3ccccc23)c2c(N)ncnc21,-64.8% (inactive) and -76.3% (active)
3,CNCCCCOc1ccccc1Cc1ccccc1,17.6% (inactive) and 22% (inactive)
4,Nc1ncnc2c1ncn2[C@@H]1O[C@H](CO)[C@@H](O)[C@@H]1O,-51.5% (inactive)
5,CC(C)C1C2CCC(C2)C1N (centres undefined),-31.8% (inactive)
6,CN(C)Cc1cccc(N=C(c2ccccc2)c2c(O)[nH]c3cc(C(=O)N(C)C)ccc23)c1,-81.4% (active)
7,CC(C)n1nc(-c2ccc3oc(N)nc3c2)c2c(N)ncnc21,-74.3% (active)
8,CC1(C)CC23C(=O)CCC(O)C2(C)CCC13 (centres undefined),11.7% (inactive)
9,c1ccc(Oc2cccnc2)cc1,5.26% (inactive)
10,COC(=O)C1=C(C)NC(C)=C([N+](=O)[O-])[C@@H]1c1ccccc1C(F)(F)F,1.1% (inactive)
11,Oc1ccc(-c2nc3cc(O)cc(Br)c3o2)cc1,-55.9% (inactive)
12,Cc1ccc2c(c1)C(=O)C1(O)CCN(c3ccccc3)C1=N2 (centres undefined),12.8% (inactive)
13,COc1ccc(Nc2ncnc3ccc(OC)cc23)cc1,3.66% (inactive) and 3.52% (inactive)
14,COc1cc2c(cc1OC)C(=O)OC2,-0.409% (inactive)
15,O=C(O)CC(S)C(=O)O (centres undefined),11.1% (inactive)
16,CCN(CC)CC1CCN(c2ncc3ncnc(Nc4ccc(F)c(Cl)c4)c3n2)CC1,-13.4% (inactive) and 3.34% (inactive)
17,CCOC(=O)c1cc(C#N)c(N2CCC(C(=O)NS(=O)(=O)Cc3ccccc3)CC2)nc1C,13.4% (inactive)
18,CC1(C)CC[C@]2(C(=O)O)CC[C@]3(C)C(=CCC4[C@@]5(C)CC[C@H](O)[C@@](C)(CO)C5CC[C@]43C)C2C1 (some centres undefined),4.93% (inactive)
19,COC(=O)[C@@]1(C)CCC[C@]2(C)c3ccc(O)c(C(C)C)c3CCC12 (some centres undefined),-72.7% (active)
20,CCc1cc(-c2n[nH]c(C)c2-c2ccc3c(c2)OCCO3)c(O)cc1O,-16.3% (inactive)
21,Cc1cc2ncc(-c3ccccc3)nc2cc1C,459% (inactive)
22,CCc1cc2c(cc1N1CCC(N3CCOCC3)CC1)C(C)(C)c1[nH]c3cc(C#N)ccc3c1C2=O,16.2% (inactive)
23,CC(=O)OCC(=O)[C@@]1(O)CCC2C3C[C@H](C)C4=CC(=O)C=CC4(C)C3[C@@H](O)CC21C (some centres undefined),-6.72% (inactive)
24,O=C(OC1C[C@@H]2CC3C[C@H](C1)N2CC3=O)c1c[nH]c2ccccc12 (some centres undefined),-0.997% (inactive)
